# Screening data from PubChem.
# Compounds with a hit are over-represented: about 27% of the library has one in this group of screens.
# CYP2C19 act: activators of human cytochrome P450 2C19. recombinant CYP2C19, luciferin-H EGE luminescence; active compounds read high; 0 = fully inhibited enzyme, 1 = untreated enzyme. activation factor at 5 µM. 96,000 tested, under 10 active;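 active = activation factor of at least 2 at 5 µM in the primary screen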;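 also: 0 = wells with 2.5 mM tranylcypromine and 1 = vehicle-only wells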
# CYP2C9 inh: human CYP2C9 inhibition; P11712; CYP2C9 Supersomes, luciferin-H conversion, luminescence; inhibition, % at 5 µM; actives 20% (n = 96,000);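 active = blocking of liver enzyme CYP2C9 beyond about 50% at 5 µM, limit read from the data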
# Target sequence (P11712 whole entry, looked up): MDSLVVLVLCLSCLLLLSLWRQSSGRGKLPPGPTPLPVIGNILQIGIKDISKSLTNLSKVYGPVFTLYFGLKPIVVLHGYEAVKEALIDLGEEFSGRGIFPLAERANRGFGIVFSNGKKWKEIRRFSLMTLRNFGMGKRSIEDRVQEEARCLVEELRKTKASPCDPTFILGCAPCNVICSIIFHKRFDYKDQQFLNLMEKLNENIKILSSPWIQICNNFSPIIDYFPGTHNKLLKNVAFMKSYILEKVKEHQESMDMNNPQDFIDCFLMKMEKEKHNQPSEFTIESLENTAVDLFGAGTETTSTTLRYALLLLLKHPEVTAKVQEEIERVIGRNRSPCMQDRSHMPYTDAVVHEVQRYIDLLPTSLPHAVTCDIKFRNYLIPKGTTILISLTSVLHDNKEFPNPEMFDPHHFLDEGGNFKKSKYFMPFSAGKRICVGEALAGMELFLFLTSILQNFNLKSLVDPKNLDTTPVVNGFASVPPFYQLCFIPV
# CYP2C19 inhib: blocks human cytochrome P450 2C19 | CYP2C19 Supersomes, luciferin-H EGE luminescence, 30 min | inhibition, % at 5 µM | actives 21% (n = 96,000);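 active = CYP2C19 inhibition above a set limit at 5 µM in the primary screen, cut at about 50% in these data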;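 also: plate controls were negative control wells for no effect and 2.5 mM tranylcypromine positive control for full effect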
# Cav3 T inh: inhibitors of human Cav3.2 T-type calcium channel | B-score at 10 µM | O95180 | Cav3.2-expressing cells, Fluo-4 calcium fluorescence FDSS; active compounds read low | actives 4% (n = 100,000);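 active = single-dose well whose peak fluorescence ratio is a statistical outlier from its plate by either plate-standardised score or position-corrected B-score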
# CYP2C9 activ: increases human cytochrome P450 2C9 activity; P11712; recombinant CYP2C9, luciferin-H conversion, luminescence; active compounds read high; factor 1 = untreated enzyme, 0 = blocked; activation factor at 5 µM; actives 1.4% (n = 96,000); AID 1024;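 active = activation factor of 2 or more for CYP2C9 at a 5 µM dose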;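 also: 0 = sulfaphenazole-blocked wells and 1 = vehicle-only wells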
# * marks the source's active call; other numbers are inactive results; nt = no result shown.
SMILES,CYP2C19 act,CYP2C9 inh,CYP2C19 inhib,Cav3 T inh,CYP2C9 activ
OCCNCCCOc1ccc(Cl)cc1Br,0.9,-1.9,5.4,0.836,1
COc1cccc(NC(=O)Cc2cccs2)c1,0.5,21.3,51.1*,0.00469,0.8
O=C(Nc1ccccc1-c1nnn(CC(=O)N2CCCc3ccccc32)n1)c1ccc(Cl)cc1,nt,nt,nt,-3.08,nt
NCCCCCc1nnc(SCC(=O)c2ccc(Cl)cc2)o1,0.4,75.1*,59.1*,-0.0178,0.2
CC1(C)Cc2c(C#N)c(N3CCCC3)nc(-c3ccco3)c2CO1,0.5,90.6*,50.6*,-1.73,0.1
CC(C)COC(=S)Nc1ccccc1,0.2,23.2,77.8*,-0.747,0.8
CC(C)(C)n1nnnc1C(c1cccnc1)N1CCN(c2ccccc2)CC1 (stereo not drawn),0.4,19.4,59.4*,0.616,0.8
CC(NC(=O)c1ccc(CS(=O)(=O)c2cccc(C(F)(F)F)c2)o1)c1ccc2c(c1)OCCO2 (stereo not drawn),0.4,62.4*,63.7*,-2.11,0.4
COCC(C)NCc1ccccc1C (stereo not drawn),0.7,80.0*,26.0,0.126,0.2
COc1ccc(CN(C)C(=O)COC(=O)c2ccc3c(c2)OCO3)cc1OC,0.7,61.0*,32.1,-0.238,0.4
CNC(=S)NNC(=O)COc1cccc(C)c1C,nt,nt,nt,0.00766,nt
O=C(O)C1CC=CCC1C(=O)N1CCCC1 (stereo not drawn),1.1,8.9,-9.9,0.647,0.9
CCc1ccccc1NC(=O)NC1CCCCC1,0.8,2.9,18.9,0.2,1
Cc1[nH]nc2c1C(c1cccc(OC(=O)N3CCOCC3)c1)C(C#N)=C(N)O2 (stereo not drawn),0.9,14.5,12.7,-0.564,0.9
Cc1ccc(O)c(-c2cc(C(=O)NCc3ccncc3)[nH]n2)c1,0.3,96.2*,74.7*,-1.56,0
CCOC(=O)N1CCN(C(=O)CSc2nnc(-c3ccccc3OC)o2)CC1,0.7,-123.8,26.3,2.77,2.2*
N#Cc1c(N)nc2c3c(sc(=N)c2c1N)NC(=O)CC3c1ccccc1 (stereo not drawn),0.3,11.7,72.8*,-0.299,0.9
O=[N+]([O-])c1ccccc1C1Nc2cccc3cccc(c23)N1,0,69.5*,99.2*,-0.0407,0.3
OC(COc1ccc2ccccc2c1)Cn1ccnc1 (stereo not drawn),0,97.8*,100.0*,1.49,0
COC(=O)c1c(C(=O)OC)n(CCCN)c2ccc(C)cc12,0.7,5.9,25.4,0.841,0.9
Cc1ccc(CNC(=O)C2CC(=O)N(c3ccc(OCC(=O)N4CCCC4)cc3)C2)cc1 (stereo not drawn),nt,nt,nt,0.356,nt
CCOC(=O)c1cnn(-c2ccccc2)c1-n1cccc1,0.4,27.4,55.3*,-1.18,0.7
COc1ccc(OCC(=O)N2CCN(c3cccc(Cl)c3)CC2)cc1,0.5,32.1,46.7,-4.53*,0.7
COc1ccccc1NC(=O)c1ccc(N)cc1,0.8,-313.2,15.3,-4.24*,4.1*
O=C1c2ccccc2C(=O)N1CC(O)Cn1nnc2ccccc21 (stereo not drawn),0.4,34.2,58.9*,1.05,0.7
SMILES,CYP2C19 act,CYP2C9 inh,CYP2C19 inhib,Cav3 T inh,CYP2C9 activ
COCCNC(=S)NC12CC3CC(CC(C3)C1)C2,0.6,-7.7,39.9,-0.0852,1.1
CS(=O)(=O)N(CC(=O)NCc1ccccn1)Cc1ccc(Cl)cc1,nt,nt,nt,0.207,nt
COc1cc(S(=O)(=O)NCc2ccccc2)ccc1F,0,-118.8,98.2*,0.403,2.2*
CCOc1cc(Br)ccc1S(=O)(=O)N1CC(C)OC(C)C1 (stereo not drawn),0.9,11.8,11.4,-1.29,0.9
Cc1nc(SCn2nnc3ccccc3c2=O)c2c(C)c(C)sc2n1,0.7,24.9,26.3,nt,0.8
CCC(CO)NCc1ccc2c(c1)n(C)c(=O)n2C (stereo not drawn),1.1,-11.0,-11.3,0.248,1.1
COC(=O)C(C)Sc1nc2c(c(=O)n1-c1ccccc1)SCC2 (stereo not drawn),0.1,69.2*,88.7*,1.44,0.3
O=C(NCc1ccccc1)N1CCN(c2ccc(F)cc2)CC1,nt,nt,nt,-4.26*,nt
COc1ccc(-c2nnc(SCC(=O)N3CCC(Cc4ccccc4)CC3)o2)cc1OC,0.1,64.7*,93.4*,-1.02,0.4
Cc1ccc(NC(=O)c2sccc2SCc2cccc(C(F)(F)F)c2)cc1,0.3,73.6*,69.1*,-3.51,0.3
CCOc1cc2c(C#N)c(N3CCCC3)nc(N)c2c(N)n1,nt,nt,nt,0.567,nt
Cc1ccc(N(CC(O)Cn2c3ccccc3c3ccccc32)S(C)(=O)=O)cc1 (stereo not drawn),0.1,96.5*,94.1*,-2.09,0
O=C(O)CNC(=O)c1ccc2c(c1)OCCO2,1,5.0,3.2,1.06,0.9
Cc1ccc2cc(CN(Cc3cccs3)Cc3nnnn3CC3CCCO3)c(=O)[nH]c2c1 (stereo not drawn),0.7,2.2,29.6,-0.0852,1
CCOC(=O)CN1C(=O)N[C@@H](c2cccc(C(F)(F)F)c2)C(C(C)=O)=C1C,nt,nt,nt,0.909,nt
Cc1ccc(-c2noc(CCC(=O)N(C)c3ccccc3C)n2)cc1,0.2,93.8*,81.5*,-5.6*,0.1
CC(=O)c1cc2c(cc1NS(=O)(=O)c1ccc(C)cc1)OCO2,0.4,-11.9,63.0*,0.155,1.1
CC1=CCC2C(=O)N(C(C)c3ccccc3)C(=O)C2C1 (stereo not drawn),0.1,11.0,93.8*,-0.374,0.9
CC(CCCC(C)(C)O)NCCO (stereo not drawn),1,4.4,2.4,0.42,1
COc1ccc2oc(-c3ccccc3)c(C(=O)N3CCOCC3)c2c1,0.8,10.2,15.4,0.533,0.9
COc1cc(C(=O)NCc2ccc3c(c2)OCO3)ccc1OCc1c(C)noc1C,1,37.9,4.6,0.163,0.6
CCCCn1nc2cc(C(=O)NCc3ccc4c(c3)OCO4)ccc2c1OCC,0.4,65.7*,59.3*,0.952,0.3
N/C(=N\OC(=O)c1ccccc1Cl)c1cccnc1,nt,nt,nt,0.776,nt
COc1ccc(N(CC(=O)NCc2cccc(OC)c2)S(=O)(=O)c2c(C)noc2C)cc1,0.1,63.5*,91.9*,-2.91,0.4
Cc1ccccc1-c1nnc(SCC(=O)Nc2ccc3c(c2)OCCO3)n1N,0.6,73.0*,39.6,0.731,0.3
CN1CCN(C2=C(Cl)C(=O)N(C3CCCCC3)C2=O)CC1,0.1,2.3,93.5*,-0.21,1
NC(=O)c1nsnc1-c1ccccc1O,1,15.5,-3.7,0.596,0.8
COCCCNC(c1ccccc1)c1ccncc1 (stereo not drawn),0.1,64.6*,86.2*,0.557,0.4
O=C(c1ccc(S(=O)(=O)N2CCC(c3nc4ccccc4s3)CC2)cc1)N1CCOCC1,1.1,-2.7,-9.3,nt,1
